HBB splice mod: alters splicing of the hemoglobin beta chain. HBB splicing reporter cell assay, activation; EGFP reporter with mutant IVS2-654 intron; response scale: normalised to 500 nM splice-correcting PNA. Potency, µM (top dose mostly 46.1 µM), for inactives: at the highest dose activation, actives largely listed as activators. 65,000 tested, 0.06% active. AID 925; also: potency is read from the fitted curve at half-maximal effect; 0% is about no effect
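HeLa cells stably expressing EGFP interrupted by mutant beta-globin intron 2 (IVS2-654), 500/well in 2% FCS. Treated with compound for 2 days at 37C. Splicing correction scored as total well GFP intensity (488 nm excitation, 500-520 nm emission); 500 nM antisense PNA served as control.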
GFP derepression: epigenetic modulators derepressing GFP locus in mouse cells; 68,000 tested, 0.09% active; Potency, µM (top dose mostly 46.1 µM), without a hit: top-dose GFP derepression (activation); mouse C127i GFP locus derepression, cytometry, 30 h; also: % of control where 0% means no effect
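Murine C127i mammary cells carrying a silenced, stably integrated CMV-driven GFP reporter were treated with compound for 30 hours at 37 C. After PBS washes, GFP-positive cells were counted by laser-scanning microplate cytometry.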
PK Bst: modulators of Bacillus stearothermophilus pyruvate kinase | purified pyruvate kinase, luminescence ATP production; ribose 5-phosphate activator present at AC10 | AID 361 | 51,000 tested, 1.2% active | Potency, µM; in the data active = potency below about 11 µM; inconclusive = mostly about 12 µM to 25 µM;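 the screen sought inhibitors and activators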;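 also: potency is read from the fitted curve at half-maximal effect; scaled between full activation by ribose 5 phosphate and full inhibition by luteolin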
Luciferase inh: inhibitors of firefly luciferase | P08659 | purified firefly luciferase, luminescence, 8 min | Potency, µM (highest dose often 57.1 µM), without a hit: at the top dose activity change, negative = inhibition, usual class: inhibitors | 72,000 tested, 2.2% active | AID 411; also: potency is read from the fitted curve at half-maximal effect; % is scaled to controls: 0 for no effect and ±100 for the full control effect; nearly all actives have a fitted effect of over 40% in size
Target sequence (P08659 whole entry, looked up): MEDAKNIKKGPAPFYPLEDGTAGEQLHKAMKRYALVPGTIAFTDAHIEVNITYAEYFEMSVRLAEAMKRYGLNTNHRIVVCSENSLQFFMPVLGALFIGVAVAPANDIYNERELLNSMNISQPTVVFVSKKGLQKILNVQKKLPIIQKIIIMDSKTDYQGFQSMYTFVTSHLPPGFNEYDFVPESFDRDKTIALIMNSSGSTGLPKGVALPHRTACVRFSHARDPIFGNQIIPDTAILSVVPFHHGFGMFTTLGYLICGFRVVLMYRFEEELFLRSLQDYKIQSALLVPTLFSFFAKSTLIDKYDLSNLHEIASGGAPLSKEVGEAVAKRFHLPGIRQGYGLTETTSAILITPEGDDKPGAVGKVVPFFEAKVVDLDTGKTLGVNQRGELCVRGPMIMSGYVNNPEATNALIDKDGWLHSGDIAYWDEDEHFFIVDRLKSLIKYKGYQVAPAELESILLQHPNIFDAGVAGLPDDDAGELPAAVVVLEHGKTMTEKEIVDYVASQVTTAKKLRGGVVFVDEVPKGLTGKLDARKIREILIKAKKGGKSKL
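Here, luciferase activity is measured as luminescence following an 8 min room-temperature reaction at 10 uM ATP, pH 7.2. Every library sample is titrated.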
An asterisk follows results filed as active; i = inactive; ? = inconclusive; / = not tested or not shown; ! = repeats disagree; [ ] = dose if it differs, or a comment. Most compounds without a hit are left out; they make up all but 2.6% or so of the library. Unless noted, calls follow the shape of the dose curve; as a rule, active = well fitted curve in the direction sought with a large enough effect; inconclusive = small, poorly fitted or top-dose-only effect, or another doubt; inactive = no such curve, though single readings can be large; an effect the other way counts as inactive or inconclusive.

SMILES	HBB splice mod	GFP derepression	PK Bst	Luciferase inh
O=C(Cn1cnnn1)OCC(=O)c1ccc(Cl)s1	12.6µM*	-2.1%	>57	0.1%
COc1ccccc1Nc1nc(N)nc(-c2cc3ccccc3o2)n1	-0.8%	2.9%	/	-23.0%
CCN1CCN(Cc2ccc(NC(=O)Nc3ccc(OC)cc3)cc2)CC1	0.7%	/	/	-14.8%
c1ccc(N2CCN(c3nc4cc5c(cc4s3)OCO5)CC2)cc1	0.6%[57.5 µM]	0.0%	/	?
COc1ccc(-c2cc(CCCC(=O)NCc3ccccn3)no2)cc1	-1.3%	/	/	10µM*
COc1cccc(-c2cc(C(=O)N3CC4(C)CC3CC(C)(C)C4)no2)c1 (stereo unspecified)	-2.9%	2.4%	>57	-2.1%
CCOC(=O)c1sc(NC(=O)c2c(C)nn(Cc3ccccc3)c2C)cc1C	-0.3%[57.5 µM]	1.0%	/	5.01µM*
O=C(Nc1ccc(NC(=O)C2CC2)nc1)c1ccccn1	/	2.6%	i	20µM*
Cc1ccccc1C(=O)Nc1ccc(Br)cn1	1.8%[0.0738 µM]	3.1%	/	12.6µM*
Cc1ccc(-c2noc(-c3cccs3)n2)cc1	-1.4%[9.22 µM]	0.0%	/	7.94µM*
Cc1noc(C)c1C(=O)N1CCC2(CC1)CCN(c1ccccn1)CC2	1.8%	-0.9%[9.22 µM]	/	1.1%[11.4 µM]
c1ccc2c(c1)oc1c(Nc3ccc(CN4CCOCC4)cc3)ncnc12	-1.4%[0.369 µM]	1.6%	i	15.8µM*
O=C(Cc1ccccc1)Nc1ccc(NC(=O)c2ccco2)nc1	/	1.7%	>57	-11.3%
COC(=O)c1ccc(C(NC(=O)OCc2ccccc2)/C(C)=C/[C@@H](C)C(=O)NCCO)cc1 (stereo partly specified)	-0.5%	/	/	/
O=c1[nH]c(=O)n([C@@H]2C[C@H](O)[C@H](CO)O2)cc1C(F)(F)F	-0.1%[20.6 µM]	-1.7%[20.6 µM]	/	0.7%[25.5 µM]
c1ccc(-c2nnc(Cn3c4ccccc4c4nc5ccccc5nc43)o2)cc1	2.2%	5.4%	>57	1.5%
CCS(=O)(=O)NCCc1cc2c(OC)ccc(OC)c2[nH]c1=O	0.2%	11.4%	11*	4.6%
Cn1c2ccccc2c2c(C(=O)NCC3CCCO3)cn(C3CCCC3)c(=O)c21 (stereo unspecified)	1.9%	1.3%	/	12.6µM*
CCOc1ccc(Nc2cc(C)nc(-n3nc(C)cc3C)n2)cc1	8.6%[0.369 µM]	15.8µM*	6.27*	0.7%
Cc1cccc(N2CCN(C(=O)c3cc4c(=O)n(C)c5ccccc5c4n3C)CC2C)c1 (stereo unspecified)	-0.6%	/	/	-1.1%
CC(=O)c1n[nH]nc1NC(=O)c1ccccc1	0.5%	4.1%	>57	-0.2%
COCCn1c(=O)c(-c2ccc(F)cc2)nc2cnc(Nc3cccc(OC)c3)nc21	20µM*	2.7%[9.22 µM]	/	0.7%[11.4 µM]
CCC(=O)Nc1ccc(NC(=O)c2ccccn2)cn1	-4.7%	0.0%	/	39.8µM*
Cc1ccc(NC(=O)c2ccccc2F)nc1	/	0.0%	i	25.1µM*
O=C(Nc1nnc(-c2ccccc2Cl)o1)c1ccco1	3.3%	0.0%	/	12.6µM*
SMILES	HBB splice mod	GFP derepression	PK Bst	Luciferase inh
Oc1ccc(-c2nc(-c3ccc(F)cc3)c(-c3ccncc3)[nH]2)cc1	0.5%	-1.9%	/	1.26µM*!
CC1=CC(=C2C(=O)c3ccccc3C2=O)C=C(C)N1Cc1ccco1	0.0%	3.6%	?	12.6µM*
c1ccc2c(c1)CCN(c1nc3cc4c(cc3s1)OCO4)C2	-2.0%[57.5 µM]	2.2%	2.83*	3.98µM*
O=C(CSc1nnnn1-c1cccc2ccccc12)N1CCOCC1	3.5%	2.7%	8.05*	-2.4%
CC(C)(C)n1ncc2c(=O)n(CC(=O)OCc3ccccc3)cnc21	2.7%	0.0%	0.54*	0.398µM*
Cc1ccc(/C=N/c2sc3c(c2C#N)CCCCC3)o1	0.7%[57.5 µM]	-0.9%	>57	0.6%
Clc1ccc(-c2nc(-c3ccccn3)no2)cc1Cl	0.4%[0.0738 µM]	-1.5%	/	3.16µM*
O=C(Nc1cccc(-c2cn3ccsc3n2)c1)c1ccccc1	3.0%[57.5 µM]	-1.9%	i	25.1µM*
CCOC(=O)c1oc2ccc(CNCCO)c(Cl)c2c1C	/	-1.0%	/	25.1µM*
Cc1cc(=O)n2[nH]c(-c3ccccc3Cl)cc2n1	1.4%[0.369 µM]	-4.7%	/	15.8µM*
c1ccc(/C(=N/Nc2nc3ccccc3s2)c2ccccn2)cc1	5.5%[9.22 µM]	?	/	-1.0%[11.4 µM]
CCOc1cc(C(=O)Nc2cc(C)on2)cc(OCC)c1OCC	-1.4%	3.2%	>57	-0.7%
Cc1ccc(NC(=O)c2c(O)c3ccccc3n(C)c2=O)nc1	/	-1.2%	>57	-1.0%
COc1ccc(C(=O)N2CCC3(CC2)CCN(c2ccccc2)CC3)cc1	2.0%	2.3%[9.22 µM]	/	-1.3%[11.4 µM]
O=C(c1cc(-c2cccc(O)c2)on1)N1CCCCC1	-1.1%	10.3%	/	15.8µM*
Cn1c(SCc2nc3ccccc3n2CCO)nc2ccccc21	-2.1%	-1.5%	>57	-3.2%
O=[N+]([O-])c1ccc(CCO)cc1	-0.2%	/	/	/
CCCn1cnc2cc(NCc3ccccn3)ccc21	-0.6%	/	/	15.8µM*
O=C(Nc1ccc(N2CCOCC2)cc1)c1cnsn1	0.5%	2.1%	7.07*	3.98µM*
Nc1ccc2c(c1)CCC2=O	8.3%	0.0%	i	12.6µM*
O=C(COc1ncnc2ccccc12)c1ccc2c(c1)OCCO2	-4.4%	0.0%	/	12.6µM*
COc1ccc(Oc2ncc3nc(CCc4ccccc4)c(=O)n(C[C@H]4CCCO4)c3n2)cc1	-1.1%	2.7%[9.22 µM]	/	1.3%[11.4 µM]
COc1ccc(-c2cc(C(=O)N3CCCc4ccccc43)no2)cc1	0.7%	-2.4%	i	15.8µM*
CCOC(=O)c1nn(-c2ccc3c(c2)CCN3C(C)=O)cc1O	0.0%[57.5 µM]	3.9%	9.85*	10µM*
COc1cccc(Nc2ncc3nc(C)c(=O)n(Cc4cccs4)c3n2)c1	15.8µM*	18.9%[9.22 µM]	/	0.9%[11.4 µM]
SMILES	HBB splice mod	GFP derepression	PK Bst	Luciferase inh
C=CCC1(C)OC=Cc2nc3cc(Cl)c(Cl)cc3nc21 (stereo unspecified)	2.5%[9.22 µM]	/	/	/
CC1(C)S[C@@H]2[C@H](NC(=O)Cc3ccccc3)C(=O)N2[C@@H]1C(=O)O	3.5%[9.22 µM]	6.9%[9.22 µM]	/	2.1%[11.4 µM]
CCOC(=O)c1cnc2c(-c3ccccc3)c(C)nn2c1N	-0.1%[57.5 µM]	-1.0%	>57	1.1%
COc1cc(SC)ccc1C(=O)Nc1ccon1	-0.7%	0.0%	?	25.1µM*
COc1ccc2sc(NC(=O)CC(C)C)nc2c1	-4.8%	-2.5%	i	25.1µM*
CCCn1c(NCc2cccc(OC)c2O)nc2ccccc21	-0.2%	0.0%	>57	-4.1%
COC(=O)NC(c1cccc(F)c1)C(C(C)=O)C(=O)OC (stereo unspecified)	0.9%[9.22 µM]	/	/	/
NC(=O)c1ccc(-c2nc(-c3ccc4c(c3)OCO4)c(-c3ccccn3)[nH]2)cc1	/	-0.4%	/	7.94µM*
COc1cc2nc(N3CC=[N+](C(=O)c4ccco4)CC3)nc(N)c2cc1OC	-0.4%	-1.1%	/	0.0%
COC(=O)c1[nH]c2ccc(C)cc2c1NC(=O)CN1CCCCC1C (stereo unspecified)	0.1%[1.84 µM]	0.0%	>57	2.1%
COc1ccc(-c2nc3cnc(Nc4cccc(OC)c4)nc3n(Cc3cccs3)c2=O)cc1	3.9%	2.7%[9.22 µM]	/	0.7%[11.4 µM]
Brc1ccc(-c2cnnc(N3CCCC3)n2)cc1	/	0.0%[20.6 µM]	2.4*	-1.3%[25.5 µM]
Cc1ccccc1-c1ccc(C=Nc2c(C)n(C)n(-c3ccccc3)c2=O)o1	2.5%	-4.0%	i	15.8µM*
CC(NC(=O)CC1Nc2ccccc2NC1=O)c1ccccc1 (stereo unspecified)	-0.3%	5.7%	>57	0.3%

Screens deposited in PubChem BioAssay by National Center for Advancing Translational Sciences (NCATS).
